The panel holds about 83,000 compounds, 20% with a hit somewhere; the sample as a whole holds those more often.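 Treatment: one concentration, 48 hours, 96-well format. Scoring: percent growth, with anything below 10 considered active.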 The source made the active and inactive calls.
Tests used:
Experiment in all cases: NCI-60 one-dose screen, 48 h (100 = growth as untreated, 0 = no growth, -100 = all killed)
DU-145 prostate = details: 10 µM unless noted
MALME-3M melanoma = details: 10 µM unless noted
MDA-MB-231 breast = details: 10 µM unless noted
RXF 393 renal = details: 10 µM unless noted
SF-268 CNS = details: 10 µM unless noted
SF-295 CNS = details: 10 µM unless noted
SF-539 CNS = details: 10 µM unless noted
UACC-257 melanoma = details: 10 µM
M14 melanoma = details: 10 µM unless noted
HCT-15 colon = details: 10 µM unless noted
HT29 colon = details: 10 µM unless noted
SNB-75 CNS = details: 10 µM unless noted
SNB-19 CNS = details: 10 µM unless noted
U251 CNS = details: 10 µM unless noted
PC-3 prostate = details: 10 µM unless noted
SK-MEL-5 melanoma = details: 10 µM unless noted
UACC-62 melanoma = details: 10 µM unless noted
LOX IMVI melanoma = details: 10 µM unless noted
SK-MEL-28 melanoma = details: 10 µM unless noted
K-562 leukemia = details: 10 µM unless noted

Measured: growth

COc1ccc([C@H]2[C@H](O)C(=O)N2c2cc(OC)c(OC)c(OC)c2)cc1Cl
inactive: DU-145 prostate 18.3% | MALME-3M melanoma 65.9% | MDA-MB-231 breast 26.9% | RXF 393 renal 24.3% | SF-268 CNS 44.7% | UACC-257 melanoma 40.8% | M14 melanoma 10.3% | SNB-75 CNS 58.6% | SNB-19 CNS 29.2% | PC-3 prostate 12.6% | UACC-62 melanoma 31% | LOX IMVI melanoma 14.4% | SK-MEL-28 melanoma 63.6%
active: SF-295 CNS 5.44% | SF-539 CNS -9.87% | HCT-15 colon 9.77% | HT29 colon 1.45% | U251 CNS 1.42% | SK-MEL-5 melanoma -12.5%

C=CCn1c(SCC(=O)Nc2cccc(C(=O)/C=C/c3ccccc3Cl)c2)nc2ccccc2c1=O
inactive: DU-145 prostate 93.7% | MALME-3M melanoma 96.9% | MDA-MB-231 breast 93.8% | RXF 393 renal 94.3% | SF-268 CNS 88.4% | SF-295 CNS 93.8% | SF-539 CNS 86.6% | UACC-257 melanoma 107% | M14 melanoma 87.5% | HCT-15 colon 75.4% | HT29 colon 75% | SNB-75 CNS 70.9% | SNB-19 CNS 78.5% | U251 CNS 81.8% | PC-3 prostate 82.8% | SK-MEL-5 melanoma 98.8% | UACC-62 melanoma 83.4% | LOX IMVI melanoma 79.5% | SK-MEL-28 melanoma 92.3%

CS(=O)(=O)c1ccc2c(c1)c1c(n2C(=O)c2ccc(Cl)cc2)CCCC1
inactive: DU-145 prostate 36% | MALME-3M melanoma 43.7% | MDA-MB-231 breast 39.9% | SF-268 CNS 62.1% | SF-295 CNS 22.5% | UACC-257 melanoma 56.8% | M14 melanoma 28.8% | HCT-15 colon 25.7% | SNB-19 CNS 34.9% | U251 CNS 19.9% | PC-3 prostate 22.7% | SK-MEL-5 melanoma 25.5% | UACC-62 melanoma 23.8% | LOX IMVI melanoma 40.5% | SK-MEL-28 melanoma 60.9%
active: RXF 393 renal -12.1% | SF-539 CNS 1.96% | HT29 colon 5.05% | SNB-75 CNS 5.66%

CS(=O)c1nccc(-c2c(-c3ccc(F)c(OCCc4ccccc4)c3)nc3sccn23)n1 (configuration not stated)
inactive: MALME-3M melanoma 87.5% | MDA-MB-231 breast 84.7% | RXF 393 renal 98.5% | SF-268 CNS 101% | SF-295 CNS 101% | SF-539 CNS 95.9% | UACC-257 melanoma 28.5% | M14 melanoma 76% | HCT-15 colon 65.4% | HT29 colon 59.9% | SNB-75 CNS 106% | SNB-19 CNS 86.6% | U251 CNS 106% | PC-3 prostate 64.6% | SK-MEL-5 melanoma 100% | UACC-62 melanoma 93.8% | LOX IMVI melanoma 72.1% | SK-MEL-28 melanoma 87.8%
active: DU-145 prostate 4.08%

CCCCCCNC(=O)Oc1ccc(/C(=C(/C)c2ccccc2)c2ccc(OCCN(C)C)cc2)cc1
inactive: DU-145 prostate 83.2% | MALME-3M melanoma 37.6% | MDA-MB-231 breast 52.2% | RXF 393 renal 46.5% | SF-268 CNS 69.1% | SF-295 CNS 90% | SF-539 CNS 46.9% | SNB-75 CNS 73.5% | SNB-19 CNS 64.4% | U251 CNS 54.7% | PC-3 prostate 70.6% | SK-MEL-5 melanoma 78.2% | UACC-62 melanoma 52.8% | LOX IMVI melanoma 13.8% | SK-MEL-28 melanoma 55.1%
active: UACC-257 melanoma -55.9% | M14 melanoma -35.9% | HCT-15 colon -32.3% | HT29 colon -25.6%

Clc1ccccc1/C=C/c1nn2c(-c3ccncc3)nnc2s1
inactive: DU-145 prostate 103% | MALME-3M melanoma 100% | MDA-MB-231 breast 101% | RXF 393 renal 109% | SF-268 CNS 98.7% | SF-295 CNS 98% | SF-539 CNS 98.3% | UACC-257 melanoma 121% | M14 melanoma 85.7% | HCT-15 colon 96.4% | HT29 colon 111% | SNB-75 CNS 105% | SNB-19 CNS 99.6% | U251 CNS 106% | PC-3 prostate 97.2% | SK-MEL-5 melanoma 99.3% | UACC-62 melanoma 94.3% | LOX IMVI melanoma 98.1% | SK-MEL-28 melanoma 103%

CS(=O)(=O)c1nccc(-c2c(-c3ccc(F)c(OCc4ccc(F)cc4)c3)nc3sccn23)n1
inactive: MALME-3M melanoma 111% | MDA-MB-231 breast 79.9% | RXF 393 renal 84.2% | SF-268 CNS 96.1% | SF-295 CNS 96.9% | SF-539 CNS 90.1% | M14 melanoma 81.3% | HCT-15 colon 70% | HT29 colon 85.5% | SNB-75 CNS 106% | SNB-19 CNS 75.4% | U251 CNS 100% | SK-MEL-5 melanoma 96.7% | UACC-62 melanoma 81.1% | LOX IMVI melanoma 19.9% | SK-MEL-28 melanoma 61.6%
active: DU-145 prostate -96.4% | UACC-257 melanoma -56.9% | PC-3 prostate -17.3%

Cc1ccc(/C=C/c2nn3c(-c4ccco4)nnc3s2)cc1
inactive: DU-145 prostate 99.7% | MALME-3M melanoma 106% | MDA-MB-231 breast 110% | RXF 393 renal 95.5% | SF-268 CNS 104% | SF-295 CNS 95.7% | SF-539 CNS 94.7% | UACC-257 melanoma 112% | M14 melanoma 94.8% | HCT-15 colon 96.1% | HT29 colon 103% | SNB-75 CNS 108% | SNB-19 CNS 92.6% | U251 CNS 101% | PC-3 prostate 98.4% | SK-MEL-5 melanoma 98.4% | UACC-62 melanoma 90.7% | LOX IMVI melanoma 105% | SK-MEL-28 melanoma 94.1%

C=CCn1c(SCC(=O)Nc2cccc(C(=O)/C=C/c3cc(OC)c(OC)c(OC)c3)c2)nc2ccccc2c1=O
active: HT29 colon -23.4% | U251 CNS 9.44%
inactive: DU-145 prostate 13.7% | MALME-3M melanoma 71% | MDA-MB-231 breast 29.5% | RXF 393 renal 17.1% | SF-268 CNS 70.3% | SF-295 CNS 83.5% | SF-539 CNS 21.1% | UACC-257 melanoma 80.9% | M14 melanoma 63% | HCT-15 colon 11.6% | SNB-75 CNS 33.9% | SNB-19 CNS 53.8% | PC-3 prostate 51.6% | SK-MEL-5 melanoma 82.5% | UACC-62 melanoma 48.8% | LOX IMVI melanoma 10% | SK-MEL-28 melanoma 83.8%

CS(=O)(=O)c1ccc2c(c1)c1c(n2S(=O)(=O)c2ccc(Cl)cc2)CCCC1
inactive: DU-145 prostate 22.9% | MALME-3M melanoma 54.5% | MDA-MB-231 breast 29.8% | SF-268 CNS 63.3% | SF-295 CNS 21% | UACC-257 melanoma 60.6% | M14 melanoma 26.3% | HCT-15 colon 24% | SNB-19 CNS 30.1% | U251 CNS 25.6% | PC-3 prostate 30.7% | SK-MEL-5 melanoma 26.7% | UACC-62 melanoma 15.5% | LOX IMVI melanoma 36.5% | SK-MEL-28 melanoma 64.2%
active: RXF 393 renal -0.699% | SF-539 CNS 2.97% | HT29 colon 5.37% | SNB-75 CNS -1.4%

C=CCn1c(SCC(=O)Nc2cccc(C(=O)/C=C/c3cccc([N+](=O)[O-])c3)c2)nc2ccccc2c1=O
inactive: DU-145 prostate 94.1% | MALME-3M melanoma 90.1% | MDA-MB-231 breast 90.1% | RXF 393 renal 84.6% | SF-268 CNS 92.5% | SF-295 CNS 93.5% | SF-539 CNS 96.7% | UACC-257 melanoma 99.3% | M14 melanoma 84.2% | HCT-15 colon 79.3% | HT29 colon 94.9% | SNB-75 CNS 85.5% | SNB-19 CNS 90.2% | U251 CNS 87.9% | PC-3 prostate 87.4% | SK-MEL-5 melanoma 98.6% | UACC-62 melanoma 77.2% | LOX IMVI melanoma 72.8% | SK-MEL-28 melanoma 95.4%

CS(=O)c1nccc(-c2c(-c3ccc(F)c(OCc4ccc(F)cc4)c3)nc3sccn23)n1 (configuration not stated)
inactive: MALME-3M melanoma 92.3% | MDA-MB-231 breast 67.8% | RXF 393 renal 87.6% | SF-268 CNS 100% | SF-295 CNS 97.8% | SF-539 CNS 88.4% | M14 melanoma 81.6% | HCT-15 colon 59.4% | HT29 colon 27.9% | SNB-75 CNS 94.4% | SNB-19 CNS 68.7% | U251 CNS 96% | SK-MEL-5 melanoma 100% | UACC-62 melanoma 85.6% | LOX IMVI melanoma 78.6% | SK-MEL-28 melanoma 41.1%
active: DU-145 prostate -9.49% | UACC-257 melanoma -24.6% | PC-3 prostate -10.7%

COc1ccc(/C(C)=C(\c2ccc(Cl)cc2)c2ccc(OCCN)cc2)cc1
active: HT29 colon 0.975% | LOX IMVI melanoma 0.915%
inactive: DU-145 prostate 87.2% | MALME-3M melanoma 83% | MDA-MB-231 breast 67.1% | RXF 393 renal 68.3% | SF-268 CNS 89.4% | SF-295 CNS 103% | SF-539 CNS 90% | UACC-257 melanoma 94.7% | M14 melanoma 81.4% | HCT-15 colon 40.5% | SNB-75 CNS 88.9% | SNB-19 CNS 87.8% | U251 CNS 61.9% | PC-3 prostate 78.9% | SK-MEL-5 melanoma 96.7% | UACC-62 melanoma 98.5% | SK-MEL-28 melanoma 86.1%

COc1ccc(-c2cc(-c3cccc4ccccc34)n3c(n2)nc2ccccc23)cc1
inactive: DU-145 prostate 37.8% | K-562 leukemia 37.2% | MALME-3M melanoma 32.4% | MDA-MB-231 breast 78.2% | SF-268 CNS 46.6% | SF-295 CNS 20.2% | SF-539 CNS 45.7% | UACC-257 melanoma 68.8% | M14 melanoma 52.1% | HCT-15 colon 42.8% | HT29 colon 33.8% | SNB-75 CNS 35.5% | SNB-19 CNS 39.9% | U251 CNS 33.1% | PC-3 prostate 35.8% | UACC-62 melanoma 33.7% | LOX IMVI melanoma 45.7% | SK-MEL-28 melanoma 70.2%

N#C/C(=C\c1ccc(-c2ccc(F)cc2)o1)C(=O)Nc1ncc(Cc2ccc(Cl)cc2Cl)s1
active: DU-145 prostate -46.5% | MALME-3M melanoma -52.7% | SF-268 CNS 1.24% | SF-295 CNS 3.15% | SF-539 CNS -2.12% | M14 melanoma 2.18% | HT29 colon 6.93% | SNB-19 CNS -12.9% | PC-3 prostate 1.25% | LOX IMVI melanoma -85.6%
inactive: K-562 leukemia 15.5% | MDA-MB-231 breast 20.1% | UACC-257 melanoma 84.1% | SNB-75 CNS 58.3% | U251 CNS 21.9% | SK-MEL-5 melanoma 27.4% | UACC-62 melanoma 15.9% | SK-MEL-28 melanoma 39.5%

C=CCn1c(SCC(=O)Nc2cccc(C(=O)/C=C/c3ccc(Br)cc3)c2)nc2ccccc2c1=O
inactive: DU-145 prostate 95.7% | MALME-3M melanoma 72.7% | MDA-MB-231 breast 81.2% | RXF 393 renal 71.1% | SF-268 CNS 90.3% | SF-295 CNS 91.4% | SF-539 CNS 66.6% | UACC-257 melanoma 105% | M14 melanoma 85.4% | HCT-15 colon 76.3% | HT29 colon 83.9% | SNB-75 CNS 61.8% | SNB-19 CNS 76.8% | U251 CNS 74.6% | PC-3 prostate 79.4% | SK-MEL-5 melanoma 98.4% | UACC-62 melanoma 73.4% | LOX IMVI melanoma 74.8% | SK-MEL-28 melanoma 98.2%

From PubChem BioAssay (NCI)
